Compound activity (PubChem BioAssay)
Giardia FBPA inh-1: Giardia lamblia aldolase inhibition | A8B2U2 | purified Giardia FBPA | Potency, µM (highest dose often 59.6 µM), usual class: inhibitors | hit rate 0.71% among 290,000; note: nearly all actives have a fitted effect of over 55% in size
Target sequence (A8B2U2 whole entry, looked up): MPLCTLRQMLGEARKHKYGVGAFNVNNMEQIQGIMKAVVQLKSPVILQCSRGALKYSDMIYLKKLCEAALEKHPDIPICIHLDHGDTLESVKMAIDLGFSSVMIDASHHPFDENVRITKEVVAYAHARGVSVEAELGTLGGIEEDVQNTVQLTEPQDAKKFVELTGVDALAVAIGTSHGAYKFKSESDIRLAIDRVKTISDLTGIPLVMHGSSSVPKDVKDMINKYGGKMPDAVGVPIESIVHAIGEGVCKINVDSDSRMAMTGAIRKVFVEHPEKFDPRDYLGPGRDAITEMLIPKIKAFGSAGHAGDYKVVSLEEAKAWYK
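Giardia FBPA (40 nM reagent) was preincubated 10 min at RT with compound (up to 57.5 uM final), then substrate plus GAPDH/TPI/NAD/arsenate coupling system with diaphorase/resazurin was added; resorufin fluorescence (525/598 nm) was read after 20 min.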
TbPYK inhibitor: T. brucei pyruvate kinase inhibition. hit rate 0.12% among 410,000. Q57TT1. TbPYK enzyme, Kinase-Glo Plus ATP luminescence, 45 min. Potency, µM (top dose mostly 76.8 µM), most hits filed as inhibitors; note: nearly all actives have a fitted effect of over 50% in size
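Enzyme and substrate buffer are dispensed first and compound is pin-transferred. ADP at 130 uM final then starts the reaction, which runs 45 min at room temperature. Detection reagent is added for 10 min before luminescence is imaged.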
CHX counter: affects cycloheximide protein synthesis inhibition readout, counter-screen; max response, %; AID 2314; hit rate 12% among 300,000; cell reporter, cycloheximide protein synthesis inhibition counterscreen; in the data active = max response mostly above about 13%, no sharp cut-off; inactive = mostly below about 14%; note: read at 38.3 µM for the half of the compounds with a filed dose
RE007 growth inh: less growth of the S. pombe RE007 Vpr strain; hit rate 0.21% among 360,000; Potency, µM (titrated, usually from 92.2 µM), most hits filed as inhibitors; S. pombe RE007 Vpr strain, BacTiter-Glo ATP luminescence, 24 h; AID 651644; active = well fitted falling curve with a large enough effect; inconclusive = small, poorly fitted or top-dose-only effect; inactive = no such curve, though single readings can be large or run the other way; note: nearly all actives have a fitted effect of over 50% in size
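Fission yeast RE007 carrying one integrated HIV-1 vpr copy, seeded at OD 0.01 in PMG+AL medium with 23 nL pinned compound. Grown 24 h at 30 degrees; viability read by BacTiter-Glo luminescence after 5 min.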
Shiga toxin inh: inhibitors of Shiga toxin in Vero cells; Vero cells, Shiga toxin protein synthesis inhibition reporter; inhibition, % at 38.7 µM; hit rate 9.2% among 290,000; in the data active = inhibition mostly above about 28%, no sharp cut-off; inactive = mostly below about 43%
LmPK inhibitor: inhibitors of Leishmania mexicana pyruvate kinase; purified LmPK, Kinase-Glo ATP luminescence, 1 h; Q27686; Potency, µM (doses to about 57.5 µM), actives largely listed as inhibitors; hit rate 0.37% among 290,000
Target sequence (Q27686 whole entry, looked up): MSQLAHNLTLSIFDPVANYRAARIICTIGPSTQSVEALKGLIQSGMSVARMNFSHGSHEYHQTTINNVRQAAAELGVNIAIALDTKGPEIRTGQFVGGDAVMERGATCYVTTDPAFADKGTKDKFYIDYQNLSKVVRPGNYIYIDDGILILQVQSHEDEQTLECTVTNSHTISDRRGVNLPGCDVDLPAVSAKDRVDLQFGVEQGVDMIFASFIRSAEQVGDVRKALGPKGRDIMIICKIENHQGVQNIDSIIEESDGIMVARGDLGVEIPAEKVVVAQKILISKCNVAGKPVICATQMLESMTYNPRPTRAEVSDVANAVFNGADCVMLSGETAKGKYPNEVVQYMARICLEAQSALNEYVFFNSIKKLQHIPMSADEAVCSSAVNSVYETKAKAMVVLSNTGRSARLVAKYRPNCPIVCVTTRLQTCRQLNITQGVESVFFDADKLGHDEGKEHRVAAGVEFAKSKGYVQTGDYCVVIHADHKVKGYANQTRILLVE
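Screened at intermediate enzyme activity to detect both inhibitors and activators: LmPK at 0.1 nM, with a 0.5 nM enzyme column as activation reference. PEP 0.5 mM, ADP 0.1 mM; ATP detected by luminescence after 1 h.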
Giardia growth: blocks growth of Giardia lamblia trophozoites | shares compounds with Giardia FBPA inh-1 | Giardia lamblia trophozoite growth inhibition | Potency, µM (highest dose often 57.5 µM), actives largely listed as inhibitors | hit rate 5% among 1,500;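 note: trophozoites exposed to compound for 48 h at 37 °C; nearly all actives have a fitted effect of over 70% in size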
Mammalian tox: toxic to mammalian cells in Giardia aldolase counter-screen; Potency, µM (highest dose often 57.5 µM), actives largely listed as inhibitors; shares compounds with Giardia FBPA inh-1; hit rate 4% among 1,500; mammalian cell viability counter-screen, qHTS;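 note: Chinese hamster ovary cells used as mammalian cytotoxicity surrogate; viability measured as cellular ATP by luminescence; compound exposure lasted 48 h before reading; nearly all actives have a fitted effect of over 60% in size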
Giardia FBPA inh-2: confirmation of Giardia fructose-bisphosphate aldolase inhibitors. shares compounds with Giardia FBPA inh-1. purified Giardia aldolase enzyme activity, qHTS. Potency, µM (highest dose often 57.5 µM), usual class: inhibitors. hit rate 5% among 1,500; note: nearly all actives have a fitted effect of over 45% in size
Rabbit FBPA inh: rabbit FBP aldolase inhibition by Giardia aldolase hits; hit rate 4% among 1,500; Potency, µM (top dose mostly 57.5 µM), hits mostly inhibitors; AID 2794; shares compounds with Giardia FBPA inh-1; Rabbit muscle FBPA enzyme inhibition, selectivity counter-screen; note: nearly all actives have a fitted effect of over 60% in size
GAPDH coupling: counter-screen for Giardia aldolase inhibitors: GAPDH coupling enzyme; shares compounds with Giardia FBPA inh-1; GAPDH coupling enzyme counterscreen, biochemical, qHTS; Potency, µM (series often up to 57.5 µM), usual class: inhibitors; hit rate 6% among 1,500; AID 2795; note: nearly all actives have a fitted effect of over 55% in size
Hits are given with their value; ! = not confirmed by another sample; [ ] = another dose, or the depositor's remark. Many of the other results were omitted from the sample, so hits are more common in it than they were. Unless noted, calls come from the whole dose curve; as a rule, active = well fitted curve in the direction sought with a large enough effect; inconclusive = small, poorly fitted or top-dose-only effect, or another doubt; inactive = no such curve, though single readings can be large; an effect the other way counts as inactive or inconclusive.

Screening CC(C)NCC(=O)Nc1c2c(nc3ccccc13)CCC2 returned Giardia FBPA inh-1 18µM, TbPYK inhibitor inactive, CHX counter inactive, RE007 growth inh inactive, Shiga toxin inh inactive, LmPK inhibitor inactive, Giardia growth inactive[10.4 µM], Mammalian tox inactive, Giardia FBPA inh-2 inactive, Rabbit FBPA inh inactive and GAPDH coupling inactive.
Screening CN(C)c1ccc(NC2=C(Cl)C(=O)c3ccccc3C2=O)cc1 returned Giardia FBPA inh-1 inconclusive, TbPYK inhibitor inconclusive, CHX counter 51.2, RE007 growth inh inconclusive, Shiga toxin inh 69.2, LmPK inhibitor inactive, Giardia growth 11.3µM, Mammalian tox 32.6µM, Giardia FBPA inh-2 inconclusive, Rabbit FBPA inh inconclusive and GAPDH coupling 3.66µM.
`O=C(CNC(=O)c1ccccc1)OCc1ccc([N+](=O)[O-])cc1` gave Giardia FBPA inh-1 inactive, TbPYK inhibitor inactive, CHX counter inactive, Shiga toxin inh inactive and LmPK inhibitor inactive.
Screening CCOc1ccc(NC(=S)NC(=O)c2cccnc2)c([N+](=O)[O-])c1 returned Giardia FBPA inh-1 8.9µM, TbPYK inhibitor inactive, CHX counter inactive, RE007 growth inh inactive, Shiga toxin inh inactive, LmPK inhibitor inactive, Giardia growth 35µM, Mammalian tox inactive, Giardia FBPA inh-2 inactive, Rabbit FBPA inh inactive and GAPDH coupling inactive.
`CCS(=O)(=O)c1ncc(N(Cc2ccco2)Cc2ccccc2F)c(C(=O)Nc2cccc(Cl)c2)n1` gave TbPYK inhibitor inactive.
`CCC(=O)N[C@@H]1Cc2ccccc2[C@@H](c2ccccc2)C1` gave Giardia FBPA inh-1 inactive.
`CCOC(=O)N1CCN(C(=O)c2nn(-c3cc(OC)cc(OC)c3)c(=O)c3ccccc23)CC1` gave Giardia FBPA inh-1 inactive, CHX counter inactive, Shiga toxin inh inactive and LmPK inhibitor inactive.
For Cc1[nH]n(-c2ccccc2)c(=O)c1/C=N/O the results were Giardia FBPA inh-1 16µM, TbPYK inhibitor inactive, CHX counter inactive, RE007 growth inh inactive, Shiga toxin inh inactive, LmPK inhibitor inactive, Giardia growth inconclusive, Mammalian tox inactive, Giardia FBPA inh-2 inactive, Rabbit FBPA inh inactive and GAPDH coupling inactive.
CC1CCCC/C1=N\NC(=S)Nc1cccnc1 (stereo not given) was read as Giardia FBPA inh-1 17.7µM, TbPYK inhibitor inactive, CHX counter inactive, RE007 growth inh inactive, Shiga toxin inh inactive, LmPK inhibitor inactive, Giardia growth inactive, Mammalian tox inactive, Giardia FBPA inh-2 inactive, Rabbit FBPA inh inactive and GAPDH coupling inactive.
For CCOC(=O)c1[nH]cnc1C(=O)O the results were Giardia FBPA inh-1 18µM, TbPYK inhibitor inactive, CHX counter inactive, RE007 growth inh inactive, Shiga toxin inh inactive, LmPK inhibitor inactive, Giardia growth inactive, Mammalian tox inactive, Giardia FBPA inh-2 inactive, Rabbit FBPA inh inactive and GAPDH coupling inactive.
Screening Cc1cc(N2CCN(C(=O)c3ccco3)CC2)n2ncnc2n1 returned Giardia FBPA inh-1 inactive, TbPYK inhibitor inactive, CHX counter inactive, RE007 growth inh inactive, Shiga toxin inh inactive and LmPK inhibitor inactive.
Screening COc1ccc(Cl)cc1NC(=S)NCCc1ccc(F)cc1 returned Giardia FBPA inh-1 inactive, TbPYK inhibitor inactive, CHX counter inactive, RE007 growth inh inactive, Shiga toxin inh inactive and LmPK inhibitor inactive.
For CCNc1nc(NC(C)C)nc(NS(=O)(=O)c2ccc(C)cc2)n1 the results were Giardia FBPA inh-1 28.2µM, TbPYK inhibitor inactive, CHX counter inactive, RE007 growth inh inactive, Shiga toxin inh inactive, LmPK inhibitor inactive, Giardia growth inactive, Mammalian tox inactive, Giardia FBPA inh-2 inconclusive, Rabbit FBPA inh inconclusive and GAPDH coupling 39.8µM.
`Cn1[nH]c(-c2ccccc2)c(/C=N/O)c1=O` gave Giardia FBPA inh-1 16µM, TbPYK inhibitor inactive, CHX counter inactive, RE007 growth inh inactive, Shiga toxin inh inactive, LmPK inhibitor inactive, Giardia growth inactive[10.4 µM], Mammalian tox inactive, Giardia FBPA inh-2 inactive, Rabbit FBPA inh inactive and GAPDH coupling inactive.
`CC(=O)c1cccc(NC(=O)c2noc3c2CC(C)CC3)c1` (stereo not given) gave TbPYK inhibitor inactive.
COc1ccc(-c2cc(=O)c3ccccc3o2)cc1OC was read as Giardia FBPA inh-1 7.9µM, Giardia growth inactive, Mammalian tox inconclusive, Giardia FBPA inh-2 inconclusive, Rabbit FBPA inh inconclusive and GAPDH coupling inactive.
`CCOC(=O)Cc1c(C)nc2c(-c3ccccc3OC)c(C)nn2c1C` gave Giardia FBPA inh-1 inactive, TbPYK inhibitor inactive, CHX counter inactive, RE007 growth inh inactive, Shiga toxin inh inactive and LmPK inhibitor inactive.
For CCC1CCCCN1CCCNC(=O)c1ccc2c(c1)N(Cc1cccc(Cl)c1)C(=O)c1ccccc1S2(=O)=O (stereo not given) the results were TbPYK inhibitor inactive.
Screening CCNC(=S)N/N=C/c1ccc(C(=O)O)cc1 returned Giardia FBPA inh-1 17.7µM, TbPYK inhibitor inactive, CHX counter inactive, RE007 growth inh inactive, Shiga toxin inh inactive, LmPK inhibitor inconclusive, Giardia growth inactive[10.4 µM], Mammalian tox inactive, Giardia FBPA inh-2 inactive, Rabbit FBPA inh inactive and GAPDH coupling inactive.
`CCn1cc(Cl)c(C(=O)Nc2nccs2)n1` gave Giardia FBPA inh-1 4µM, TbPYK inhibitor inactive, CHX counter 33, RE007 growth inh inactive, Shiga toxin inh 32, LmPK inhibitor inactive, Giardia growth inactive[10.4 µM], Mammalian tox inactive, Giardia FBPA inh-2 inactive, Rabbit FBPA inh inactive and GAPDH coupling inactive.
For O=C(NCc1ccccc1Cl)c1ccccc1NC(=O)c1nsc2ccccc12 the results were TbPYK inhibitor inactive.
COCc1cc(=O)[nH]c(-c2csc(C)n2)n1 was read as Giardia FBPA inh-1 4.46µM, TbPYK inhibitor inactive, CHX counter inactive, RE007 growth inh inactive, Shiga toxin inh inactive, LmPK inhibitor inactive, Giardia growth inactive, Mammalian tox inactive, Giardia FBPA inh-2 inactive, Rabbit FBPA inh inactive and GAPDH coupling inactive.
CC(C)CNC(=S)NNC(=O)c1ccc2c(c1)OCO2 was read as Giardia FBPA inh-1 inactive, TbPYK inhibitor inactive, CHX counter inactive, RE007 growth inh inconclusive, Shiga toxin inh inactive and LmPK inhibitor inactive.
